Results reported in ChEMBL document CHEMBL4513216, “Probing the Open Global Health Chemical Diversity Library for Multistage-Active Starting Points for Next-Generation Antimalarials” (ACS Infect Dis, 2020).
About 2,700 (4%) of roughly 68,000 compounds showed an effect of 50% or more. The entries come from a sample that favours strong results as a whole.

The compounds below were run on Plasmodium berghei (assay: Screen against P. berghei liver stage (PbLuc), transformed with Luciferase, at 2uM). Conditions: tested at 2 uM.
Format: functional, HepG2

SMILES	INHIBITION [%]
COc1ncccc1NC(=O)N1CCCC1c1cc(C)no1 (stereo unspecified)	29.19
O=C1CC(c2ccc(Cl)c(Cl)c2)c2c(n3ccsc3nc2=O)N1 (stereo unspecified)	24.44
CCn1nc(C)c(NC(=O)C(C)C)c1C	12.62
Cc1ccc(C(C)NC(=O)Nc2ccccc2CN2CCOCC2)o1 (stereo unspecified)	-10.54
Cc1nn(CCO)c(C)c1CN1CCN(C2CCCCC2)C(=O)C1	57.21
Cc1ccc(C(=O)N2CCC(Oc3ccc(C)c(C)c3)CC2)c(=O)[nH]1	-37.2
Cc1cccc(CN2C[C@@H]3CN(C(=O)C4CC=CC4)C[C@@H]3C2=O)n1	54.01
O=C(Nc1nc(-c2ccccc2)ns1)N1CCN(C(=O)C2CC2)CC1	7.3
O=C(NCCN1CCOC1=O)c1cc(-c2ccccc2)on1	9.85
CCCc1nc(C[S+]([O-])Cc2cn3cccc(C)c3n2)no1 (stereo unspecified)	16.37
Cc1cnn(C2CCCN(C(=O)c3cn(-c4ccccc4)nc3C)C2)c1 (stereo unspecified)	86.75
COc1ccc(F)c(CN2CCC(c3cc(O)nc(C)n3)C2)c1 (stereo unspecified)	25.87
Cc1cc(=O)[nH]c(SCC(=O)N(C)CC2Cc3ccccc3CN2C)n1 (stereo unspecified)	-15.36
CSCC(=O)N1CCCN(c2ccccc2C)CC1	2.91
CCCn1ccc2cc(NC(=O)NCCn3cnnc3CC)ccc21	12.58
CC(CNC(=O)c1cc(Cl)ccc1F)N1CCCC1 (stereo unspecified)	50.94
CCc1cc(N2CCCNCC2)n2nc(C)c(C)c2n1	14.23
CC(C1CC1)N(C(=O)NCCCn1nc2ccccn2c1=O)C1CC1 (stereo unspecified)	1.07
CN(C)Cc1cnc2n1CCN(C(=O)Cc1ccc(F)cc1)CC2	8.41
COc1ccc(CN2CCO[C@H]3[C@H](OCc4ccncc4)CC[C@@H]32)cc1	-3.18
CC(=O)NCCNC(=O)C1(Oc2cccnc2C)CCNCC1	53.19
CS(=O)(=O)N1C[C@@H](Oc2ccccn2)[C@H]2OCCC[C@H]21	50.72

SMILES	INHIBITION [%]
COc1ccc(C2CCCN2S(=O)(=O)c2cc(F)ccc2F)cc1 (stereo unspecified)	7.24
Cc1cnn(CCNCc2cccnc2)c1	0.9
CCn1cc(S(=O)(=O)Nc2ccc3[nH]c(C4CCC4)nc3c2)cn1	-16.18
CC1(c2ccc(Br)cc2)CC(=O)N(CCC(N)=O)C1=O (stereo unspecified)	-10
COc1ccc(C(=O)N(Cc2cnn(C)c2)C(C)C)cc1Br	9.36
O=C(Cn1cc(Cl)cn1)N1CCCC(c2cc3ccccc3cn2)C1 (stereo unspecified)	36.98
Cc1nc(C)c(C(=O)NCCNc2ncccc2C(F)(F)F)s1	-90.65
O=c1[nH]c2cn(-c3cccc(Cl)c3)c(=O)n2n1Cc1cccc(F)c1	42.62
CCCn1ccnc1-c1nccn1CCC(N)=O	43.44
Cn1c(CN2CCCC2c2noc(C3CC3)n2)cc(=O)n(C)c1=O (stereo unspecified)	12.91
O=C(CCc1nc2cc(Br)cnc2[nH]1)NCc1cccnc1	10.22
Cc1cc(C(C)(O)CNC(=O)C2(C)CCCC2)c(C)o1 (stereo unspecified)	65.92
N#Cc1cccnc1N1CCCN(C(=O)CCn2cccn2)CC1	41.76
CN1CCOC(CNCC(=O)NCCc2ccc(F)cc2)C1 (stereo unspecified)	-8.14
O=C(Cc1ccsc1)N1CCC2(CCCN(CC3CCOCC3)C2)C1 (stereo unspecified)	32.04
COc1ccc(C)cc1CN1CCOC(Cn2nc(C)nc2C)C1 (stereo unspecified)	60.09
Cc1nnc(N2C[C@@H]3CCCO[C@@H]3[C@H](N3CCCC3=O)C2)s1	21.57
Cc1ccc(OCCCNC(=O)NC(C)c2nncn2C)cc1 (stereo unspecified)	-10.5
COCCNC(=O)CCNc1ccc(Cl)cn1	33.64
CCC(=O)N1CCC(Oc2ccc(C(=O)NCCN(C)C)cc2Cl)CC1	51.96
CCSc1nc(N)c(NC(=O)c2ccc(C)cc2)c(=O)[nH]1	7.1
CC1=Nc2c(c(=O)[nH]n2C(C)C)C(c2ccc3c(c2)OCCO3)S1 (stereo unspecified)	-19.21

SMILES	INHIBITION [%]
Cc1ccc(N2C[C@H]3OCC[C@H]3[C@H](C(=O)NCc3ccco3)C2)nn1	65.78
CN(Cc1ccccn1)C1CC2(CCN(Cc3ccccn3)CC2)C1	34.48
CC(NC(=O)N1CCCN(CC(F)F)CC1)c1ccco1 (stereo unspecified)	1.06
Cn1ccc(CN2CCCC23CCN(Cc2cccc(F)c2)CC3)n1	1.81
CCn1cnnc1C1CCN(C(=O)c2ccccc2OC)CC1	-45.23
O=C(Nc1ccc(F)cc1)C(c1ccccc1)N1CCOCC1 (stereo unspecified)	71.1
COCCOCC(=O)Nc1ccc(F)cc1C	52.74
COC(=O)c1sccc1NC(=O)C1CCCN1C(=O)c1ccco1 (stereo unspecified)	-16.52
Cn1c(-c2cc3n(n2)CCCN(CC(=O)O)C3)nc2ccccc21	-15.71
CSC1=Nc2c(cnn2-c2ccc(Cl)cc2)C2=NCCCN12	-4.43
O=C(C1CC1)N1CCN(C(=O)CSc2ccccn2)[C@H]2CS(=O)(=O)C[C@H]21	-32.88
CC(C#N)NS(=O)(=O)c1ccc2c(c1)N(C)CCC2 (stereo unspecified)	-95.81
O=C(Cn1cc(C(=O)O)cn1)Nc1c(Cl)cccc1Cl	6.26
CN(C)C(=O)N1CC[C@@H](O)[C@@H]1Cc1cnn(C)c1	12.88
Cc1ccsc1C(O)CNC(=O)Cc1ccc(F)cc1 (stereo unspecified)	33.35
CCc1nnc2n1CCN(C(=O)C(C)Oc1ccc(C#N)cc1)C2 (stereo unspecified)	10.77
Cc1cccc(C2CC(=O)Nc3c2c(=O)[nH]n3C(C)C)c1 (stereo unspecified)	-36.73
CN(Cc1ccccc1)C1(C(=O)NCC(N)=O)Cc2ccccc2C1	6.39
CO[C@@H]1CCN(S(=O)(=O)c2cccs2)[C@H]1Cc1cccnc1	30.39
CCOCCOC(C)C(=O)Nc1ccc2ccn(CCN(C)C)c2c1 (stereo unspecified)	27.32
Cc1nc(C)n(CC2CCCN(Cc3noc(C)n3)C2)n1 (stereo unspecified)	17.31
Cc1cccc(COC[C@@H]2CC[C@H]3[C@H](CCN3C(=O)CC3CC3)O2)n1	51.72
